From PubChem BioAssay
BoNT A protease = BoNT A light chain protease inhibition. multiplex microsphere protease substrate cleavage, flow cytometry. inhibition, % at 10 µM. 360,000 compounds, 0.17% hits. AID 588499
CCHF vOTU inh = blocks the CCHF virus ovarian tumor domain protease. inhibition, % at 11.5 µM. 370,000 compounds, 0.55% hits. CCHFV vOTU protease, Pep-AMC fluorescence. AID 651958; in the data active = inhibition above about 30%
Anthrax LF inh2 = inhibitors of Bacillus anthracis lethal factor protease; AID 588501; P15917; inhibition, % at 10 µM; 360,000 compounds, 0.12% hits; multiplex microsphere protease cleavage assay, LF
Target sequence (P15917 whole entry, looked up): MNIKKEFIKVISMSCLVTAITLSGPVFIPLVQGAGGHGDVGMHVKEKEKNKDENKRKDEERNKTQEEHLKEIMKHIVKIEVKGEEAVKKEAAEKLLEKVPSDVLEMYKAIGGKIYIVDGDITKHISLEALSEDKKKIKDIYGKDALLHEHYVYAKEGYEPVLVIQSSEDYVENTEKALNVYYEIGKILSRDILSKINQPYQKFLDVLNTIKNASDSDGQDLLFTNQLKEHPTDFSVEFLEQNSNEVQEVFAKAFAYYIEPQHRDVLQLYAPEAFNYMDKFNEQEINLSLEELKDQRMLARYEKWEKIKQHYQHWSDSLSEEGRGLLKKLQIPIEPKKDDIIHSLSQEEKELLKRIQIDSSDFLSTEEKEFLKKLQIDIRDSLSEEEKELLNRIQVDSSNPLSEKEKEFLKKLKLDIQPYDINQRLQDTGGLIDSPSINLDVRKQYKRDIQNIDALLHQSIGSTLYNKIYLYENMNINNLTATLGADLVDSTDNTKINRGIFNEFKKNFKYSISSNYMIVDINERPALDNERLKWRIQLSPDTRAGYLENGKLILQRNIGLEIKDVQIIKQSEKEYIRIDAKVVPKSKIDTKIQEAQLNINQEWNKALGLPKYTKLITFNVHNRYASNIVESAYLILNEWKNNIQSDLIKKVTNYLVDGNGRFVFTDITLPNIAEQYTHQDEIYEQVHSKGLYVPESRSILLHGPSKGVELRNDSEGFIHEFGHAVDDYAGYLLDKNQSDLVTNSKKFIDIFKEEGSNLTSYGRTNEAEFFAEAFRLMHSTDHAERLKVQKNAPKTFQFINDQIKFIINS
BoNT-F LC inh = BoNT F light chain protease inhibition; AID 588497; 360,000 compounds, 0.22% hits; Multiplex microsphere protease cleavage assay, flow cytometry; inhibition, % at 10 µM; in the data active = inhibition above about 35%, passing the limit was not always enough; inconclusive = no clear call, values can overlap the other calls
SARS 3CLpro inh = SARS-CoV 3CLpro protease inhibition. P0C6X7. recombinant SARS-CoV 3CLpro, quenched FRET peptide cleavage. inhibition, % at 6 µM. 290,000 compounds, 0.14% hits. AID 1706; in the data active = inhibition above about 12%
Bead autofluor = flagged as autofluorescent in microsphere protease counterscreen | fluorescence intensity (concentration not given with the values) | 360,000 compounds, 3.1% hits | AID 624483 | compound autofluorescence counterscreen, microsphere flow cytometry; hits give high values; in the data active = fluorescence intensity above about 16000; inconclusive = no clear call, values can overlap the other calls
Hits are given with their value; 0 = inactive; ? = inconclusive; - = no result given. Rows were chosen to be rich in hits. Some 3.9% of all compounds tested hit in one or more screens of this group. Cut-off read from the data, not from the text of the source, unless noted: active = inhibition above about 30%; inconclusive = no clear call, values can overlap the other calls; inactive = below that.

SMILES | BoNT A protease | CCHF vOTU inh | Anthrax LF inh2 | BoNT-F LC inh | SARS 3CLpro inh | Bead autofluor
Cc1oc(C(=O)O)cc1COc1ccc2c3c(c(=O)oc2c1C)CCC3 | 0 | 0 | 0 | 0 | 0 | 16185
CCN1CCN(c2cc(N3CCCC3)c(F)cc2[N+](=O)[O-])CC1 | 0 | 0 | 0 | 0 | 0 | 0
CN(C)C(=O)c1noc2cc([N+](=O)[O-])ccc12 | 0 | 0 | 0 | 0 | 0 | 16570
C=CCN1C(=O)[C@@H](CC(=O)NCCc2ccccc2OC)[C@]2(C(=O)OC)CCCCC=C12 | - | 0 | - | - | - | -
CCn1c(SCC(=O)NN=Cc2ccc(C(=O)O)cc2)nc2ccccc21 | - | 0 | - | - | - | -
COc1ccc(C(CC(=O)O)NC(=O)c2cccs2)cc1 (centres undefined) | 0 | 0 | 0 | 0 | 0 | 16500
c1ccc(-n2nnnc2Sc2n[nH]c(-c3ccncc3)n2)cc1 | 0 | 0 | 0 | 0 | 0 | 24881
CC(C)N1CCc2c(sc(N)c2C#N)C1 | 0 | 0 | 0 | 0 | - | 19341
c1ccc(COc2cccc(CN3CCCCC3)c2)cc1 | 0 | 0 | 0 | 0 | 0 | 0
CC1(C)CC(=O)C=C(Nc2cc(-c3ccccc3)[nH]n2)C1 | 0 | 0 | 0 | 0 | 0 | 21249
C[C@@H]1[C@@H](c2ccccc2)c2cc3ccccc3nc2-c2nc3ccccc3cc2[C@@H]1C(=O)N1CCCC1 | - | 0 | - | - | - | -
Cc1cccc2c1N(N=O)CCC2 | 0 | 0 | 0 | 0 | 0 | 0
Cc1ccc(C)c(CSc2nnc(-c3cccnc3)o2)c1 | ? | 0 | 0 | 0 | 0 | 24006
O=C(CSc1nnc(Cc2ccccc2)n1Cc1ccco1)NC1CCCC1 | 0 | 0 | 0 | 0 | 0 | 0
CCOC(=O)N1CCN(CC(=O)Nc2c(C(=O)OC)[nH]c3cc(C)ccc23)CC1 | 0 | 0 | 0 | 0 | 0 | 23057
O=C(NCCc1ccccc1)OCc1cn(-c2cccc(F)c2F)nn1 | - | 0 | - | - | - | -
COc1ccc(OC)c(/C=N\Nc2nccs2)c1 | 0 | 0 | 0 | 0 | - | 0
Cc1cc(C(F)(F)F)n(-c2nc(C(=O)Nc3ccccc3Oc3ccccc3)cs2)n1 | - | - | - | - | 0 | -
CCCN1CCN(C(=O)Nc2cccc(C(F)(F)F)c2)CC1 | 0 | 0 | 0 | 0 | 0 | 0
C#CCN1CC(N(C)CCO)CS1(=O)=O (centres undefined) | - | 0 | - | - | - | -
Cc1cccc(-c2c3c(=O)n(C)c(=O)n(C)c3cn2-c2ccc(O)cc2)c1 | 0 | 0 | 0 | 0 | 0 | 20937
CN(Cc1ccccc1NCC(=O)Nc1ccccc1C#N)C1CCCCC1 | 0 | 0 | 0 | 0 | 0 | 0
COC(=O)CN(Cc1cn(Cc2ccccc2)nn1)S(=O)(=O)c1ccccc1Br | - | 0 | - | - | - | -
CC(=NNC(=S)N1CC2CCC(CC2)C1)c1ccncn1 | 0 | 0 | 57 | 59 | - | 0
COc1cccc(-c2nc(-c3ccc(NC(=O)Cc4ccccc4OC)cc3)no2)c1 | 0 | - | 0 | 0 | 0 | 0
SMILES | BoNT A protease | CCHF vOTU inh | Anthrax LF inh2 | BoNT-F LC inh | SARS 3CLpro inh | Bead autofluor
COc1cccc(OC)c1/C(O)=C(\C#N)c1nc2ccccc2[nH]1 | 0 | 0 | 0 | 0 | 0 | 0
COC(=O)C1C(c2ccccc2)C(C(=O)N2CCOCC2)C1c1ccccc1 (centres undefined) | ? | 0 | 0 | 0 | 0 | 22025
CCC1(C)Cc2c(sc3nnn(Cc4ccccc4Cl)c(=O)c23)CO1 (centres undefined) | 0 | 0 | 0 | 0 | 0 | 20244
O=C(CC1SC2=NCCN2C1=O)Nc1ccccc1 (centres undefined) | 0 | 0 | 0 | 0 | 0 | 0
CC(=O)c1cccc(NC(=O)c2oc(C)nc2C)c1 | 0 | 0 | 0 | 0 | 0 | 24179
CCN(CC)C(=O)c1ccc2c(=O)n(CCOC)c(=S)[nH]c2c1 | ? | 0 | 0 | 0 | 0 | 20993
COc1ccc(-c2noc(C3CCCN(C(=O)Nc4ccc(C)c(F)c4)C3)n2)cc1 (centres undefined) | - | 0 | - | - | - | -
COC(=O)c1[nH]c2ccccc2c1NS(=O)(=O)c1ccc(F)c(C)c1 | 0 | 0 | 0 | 0 | 0 | 16616
Cn1c(-n2c(CCCN3C(=O)c4ccccc4C3=O)nc3ccccc3c2=O)nc2ccccc21 | 0 | 0 | 0 | 0 | 0 | 0
O=C(Nc1ccc(N2CCN(Cc3ccccc3)CC2)cc1)c1ncn[nH]1 | 0 | 0 | 0 | 0 | 0 | 23010
COc1ccc(/C(N)=N/OC(=O)Cc2ccccc2OC)cc1 | 0 | 0 | 0 | 0 | 0 | 21398
O=C1C2C3C=CC(C3=C(c3ccccc3)c3ccccc3)C2C(=O)N1Cc1ccccc1 (centres undefined) | 0 | 0 | 0 | 0 | 0 | 0
O=C(Nc1ccc(NS(=O)(=O)c2ccccc2)cc1)c1ccc(Cl)cc1 | 0 | 0 | 0 | 0 | 0 | 0
